Structures are written as SMILES. The whole screen tested about 68,000 compounds, of which about 2,700 (4%) showed an effect of 50% or more. This excerpt belongs to a sample that is enriched for strong results.

The test system of the assay is Plasmodium berghei. Kind of assay: Screen against P. berghei liver stage (PbLuc), transformed with Luciferase, at 2uM. The format is functional, HepG2. The following applies: tested at 2 uM.
Turning to `CCO[C@@H]1CO[C@@]2(CCCN(C(=O)c3ccc(OC)c(F)c3)C2)C1`, the INHIBITION is recorded as -8.46%. Turning to `CCC1c2ccsc2CCN1C(=O)NCc1ccc(C)nc1` (stereo not drawn), the INHIBITION is recorded as 11.09%.

As for `CS(=O)(=O)N1CCN(C(=O)c2cc(-c3cccs3)cs2)CC1`, the INHIBITION is -23.8%.

Consider `N#CCCN(CCC#N)C(=O)CN(C1CC1)C1CCc2ccccc21` (stereo not drawn), for which the INHIBITION turned out to be 12.84%. `CC(C)c1ncc(CN2C[C@@H](CN3CCC(O)CC3)[C@@H](CO)C2)cn1`: the INHIBITION is on record as -142.15%. As for `CCN(Cc1ccco1)C(C)c1nc(C(C)(C)C)no1` (stereo not drawn), the INHIBITION was 33.78%. As to `Cc1ccc2[nH]c(CN(C)c3cc(CCN)nc(C)n3)nc2c1`, the INHIBITION is -56.42%.

Turning to `CN(Cc1cnn(C)c1)S(=O)(=O)N1CCCCCC1`, the INHIBITION is recorded as 47.68%.

Regarding `COc1cccc(OCC(=O)NS(=O)(=O)c2ccc(C)s2)c1`, the INHIBITION came to 51.21%. With `CC(C)C1CCCN1C(=O)c1ccc(-n2ncc(C#N)c2N)cc1` (stereo not drawn), the INHIBITION came out at -36.67%. Consider `Cc1noc(C)c1-c1cncc(C2CCCN2Cc2cc[nH]n2)n1` (stereo not drawn), for which the INHIBITION is given as 46.98%. With `CC(C)OCCN(Cc1cccc(O)c1)C1CCC(O)CC1` (stereo not drawn), the INHIBITION was 11.78%.

As for `N#CC1(NC(=O)COC(=O)Cn2cccn2)CCCC1`, the INHIBITION is recorded as -40.04%. Turning to `O=C(Cn1cccn1)N(CCO)CCSc1ccc(Cl)cc1`, the INHIBITION is -5.53%. Then `Cc1nc(N2CCC3(CCCNC3=O)C2)nc2c1CCCC2` (stereo not drawn), with 62%.

Regarding `Cc1noc(CCCC(=O)N2CCCCC2CNS(C)(=O)=O)n1` (stereo not drawn), the INHIBITION came to 30.58%. `CCOC(=O)C1(Cc2ccccc2-c2ccccc2OC)CCNCC1`: the INHIBITION was determined as 29.68%. Regarding `CCc1nc(N)nc(N2CCCC3(CCOCC3)C2)c1C`, the INHIBITION is given as 39.57%.

Regarding `Cc1cccc(CC(=O)N2CCOCC2c2c(C)n[nH]c2C)c1` (stereo not drawn), the INHIBITION was 37.57%.

`O=C(CC1CCc2ccccc21)NC1(C(=O)O)CCOCC1` (stereo not drawn): the INHIBITION is recorded as 0.54%.

Take `CC(C)(C)OC(=O)N1CC(CC(=O)NCc2ccsc2)C1`: the INHIBITION is reported as 2.9%. `CN(CC(=O)N1CCOCC(CO)C1)Cc1ccccn1` (stereo not drawn): the INHIBITION came to 14.96%. With `Cc1nn(C)c(N(C)C)c1CNCc1cccc(Cn2cncn2)c1`, the INHIBITION was -42.39%.

As to `N[C@H]1CN(CCOc2ccc(F)cc2)C[C@@H]1C1CC1`, the INHIBITION was found to be 55.85%. In the case of `c1ccc2c(c1)C(NC1CCCC1)CC21CCNCC1` (stereo not drawn), the INHIBITION was found to be 53.81%. Then `CNC(=O)c1sccc1N(C)S(=O)(=O)c1ccc(Cl)cc1`, with 1.37%; and `CC(C)c1ccc(OCCC(=O)N2CCCN(C(N)=O)CC2)cc1`, with 19.71%; and `Cc1noc(C)c1CN1CCC2(CC1)NC(=O)CC2c1ccccc1` (stereo not drawn), with 20.01%. With `CCOc1nnc(CN2CCC(c3cc4ccccc4[nH]3)CC2)s1`, the INHIBITION is recorded as 38.33%.

Turning to `Cc1nc(CC(=O)N2CCN(CCOc3ccccc3)CC2)cs1`, the INHIBITION was 65.5%. `N#Cc1ccccc1CNC(C(=O)N1CCOCC1)c1ccccc1` (stereo not drawn): the INHIBITION is given as -13.11%. As to `O=C(Nc1cnc2n1CCCC2)c1cccc(-n2cnnc2)c1`, the INHIBITION is 50.91%. Then `CC(C)=CCN1CCN(Cc2nccn2C)[C@H]2CS(=O)(=O)C[C@H]21`, with 8.26%. As for `COc1ccnc(N2CCN(C(=O)c3csc(C)n3)CC2)n1`, the INHIBITION is recorded as -2.99%. For `CN(C)Cc1ccnc(C2CCCN2Cc2ccc(F)cn2)n1` (stereo not drawn), the INHIBITION stood at 18.38%. For `Cc1ccccc1N1CC(C)N(C(=O)CCn2cccn2)CC1=O` (stereo not drawn), the INHIBITION turned out to be 51.08%.

Turning to `CCc1nc(CN2CCCC(NCc3nc(C)c(C)o3)C2)no1` (stereo not drawn), the INHIBITION was 36.73%.

Consider `Cc1noc(C)c1-c1cncc(C2CCCN2Cc2ccncc2)n1` (stereo not drawn), for which the INHIBITION worked out at 27.8%. For the compound `COC(=O)[C@H](CCSC)NC(=O)Cc1c(C)nn(-c2ccccc2)c1C`, the INHIBITION stood at 4.89%. Then `O=C(NCc1ccccn1)[C@]12COC[C@H]1CN(Cc1ccsc1)C2`, with 42.62%; and `CCc1csc(C2CCCN(C(=O)c3ccc(OC)nn3)C2)n1` (stereo not drawn), with 11.18%. On to `CCN(Cc1cc(=O)n2cc(Br)ccc2n1)C1CC1`, for which the INHIBITION is reported as -15.9%. `CCOC1COC2(CCN(Cc3ccc4c(c3)OCO4)CC2)C1` (stereo not drawn): the INHIBITION is reported as -59.24%. Turning to `CN(C)C(=O)CN1CCCCC1c1nc(N)ncc1-c1cccc(F)c1` (stereo not drawn), the INHIBITION came to 65.76%.

With `CCc1ncnc2c1CCN(Cc1nccs1)CC2`, the INHIBITION is reported as -6.83%. `CN1CC2(CCN(CC3CC3)CC2)COc2ccccc2S1(=O)=O`: the INHIBITION is -22.64%. Take `O=C(NCC1CCN(CCc2ccccc2)C1)NCC1(O)CCC1` (stereo not drawn): the INHIBITION amounted to -69.19%. Regarding `O=c1c2ccccc2ncn1Cc1cc(C2CC2)[nH]n1`, the INHIBITION amounted to 34.98%.

`COC1CCN(C(=O)Cn2ncc(N3CCCCC3)cc2=O)C1` (stereo not drawn): the INHIBITION was determined as 11.69%. `CN(C(=O)c1ccc[nH]1)C1CCC(NC(=O)OC(C)(C)C)CC1` (stereo not drawn): the INHIBITION is on record as 48.21%.

For `CN(CCOc1cccc(Cl)c1)Cc1nnc(C(C)(C)C)o1`, the INHIBITION turned out to be -19%. As to `O=S1(=O)NCC2(CCCN(Cc3ccccn3)C2)Oc2ncccc21` (stereo not drawn), the INHIBITION was -30.35%. On to `NC(=O)C1(CCCc2ccccn2)CCCN(CCO)C1` (stereo not drawn), for which the INHIBITION is -17.3%.
